Experimental data from PubChem BioAssay (NCI).
The panel holds about 83,000 compounds, 20% with a hit somewhere; the sample as a whole holds those more often.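 Treatment: one concentration, 48 hours, 96-well format. Scoring: percent growth, with anything below 10 considered active.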 Active and inactive are the calls of the source.

Experiments:
Assay in all cases: NCI-60 one-dose screen, 48 h (100 = growth as untreated, 0 = no growth, -100 = all killed)
NCI-H226 lung = details: 10 µM unless noted
NCI-H322M lung = details: 10 µM unless noted
HOP-62 NSCLC = details: 10 µM unless noted
K-562 leukemia = details: 10 µM unless noted
SNB-19 CNS = details: 10 µM unless noted
SK-MEL-5 melanoma = details: 10 µM unless noted
LOX IMVI melanoma = details: 10 µM unless noted
TK-10 renal = details: 10 µM unless noted
CCRF-CEM leukemia = details: 10 µM unless noted
MOLT-4 leukemia = details: 10 µM
RPMI-8226 leukemia = details: 10 µM unless noted
IGROV1 ovarian = details: 10 µM
HCC-2998 colon = details: 10 µM unless noted
SF-295 CNS = details: 10 µM unless noted
EKVX NSCLC = details: 10 µM unless noted
HOP-92 NSCLC = details: 10 µM unless noted
HCT-15 colon = details: 10 µM
SR leukemia = details: 10 µM
NCI-H522 lung = details: 10 µM unless noted

Measured: growth

Nc1nc(N)c(-c2ccc(Cl)c(Cl)c2)c(/C=C/c2ccc(S(=O)(=O)F)cc2)n1
inactive: NCI-H226 lung 114% | NCI-H322M lung 89.8% | HOP-62 NSCLC 91.3% | K-562 leukemia 53.4% | SNB-19 CNS 102% | SK-MEL-5 melanoma 84.6% | LOX IMVI melanoma 69.1% | TK-10 renal 86.8% | CCRF-CEM leukemia 58.7% | MOLT-4 leukemia 76.8% | RPMI-8226 leukemia 93.1% | IGROV1 ovarian 89.3% | HCC-2998 colon 111%

C[C@]12CCC(=O)CC1CC[C@@H]1C2CC[C@@]2(C)C1CC[C@@H]2OC(=O)CC[Se][Se]CCC(=O)O[C@H]1CCC2[C@@H]3CCC4CC(=O)CC[C@]4(C)C3CC[C@@]21C (stereo partly drawn)
inactive: NCI-H226 lung 93% | NCI-H322M lung 84.1% | HOP-62 NSCLC 82.4% | SF-295 CNS 96.7% | SNB-19 CNS 76.7% | SK-MEL-5 melanoma 93.2% | LOX IMVI melanoma 80.8% | EKVX NSCLC 31.9% | TK-10 renal 77.4% | HCC-2998 colon 108%

O=C1c2ccccc2C(=O)N1[N+](=O)[O-]
inactive: NCI-H226 lung 95.6% | NCI-H322M lung 84.4% | HOP-92 NSCLC 91.1% | K-562 leukemia 105% | SF-295 CNS 103% | HCT-15 colon 110% | SK-MEL-5 melanoma 104% | LOX IMVI melanoma 91.6% | TK-10 renal 93.2% | CCRF-CEM leukemia 90% | MOLT-4 leukemia 108% | SR leukemia 95.4% | RPMI-8226 leukemia 101% | IGROV1 ovarian 109%

NS(=O)(=O)c1nc[nH]c1[N+](=O)[O-]
inactive: NCI-H226 lung 99.4% | NCI-H322M lung 110% | HOP-92 NSCLC 68.1% | NCI-H522 lung 109% | K-562 leukemia 101% | SF-295 CNS 108% | SNB-19 CNS 105% | SK-MEL-5 melanoma 101% | LOX IMVI melanoma 101% | EKVX NSCLC 117% | TK-10 renal 99.5% | CCRF-CEM leukemia 106% | MOLT-4 leukemia 102% | SR leukemia 102% | RPMI-8226 leukemia 101% | HCC-2998 colon 100%
